From PubChem BioAssay AID1259417 (TB Discovery Research, Infectious Disease Research Institute, 2018)
Hit rate of the full screen: of about 1,100 compounds, about 760 (69%) were called active. How the calls were made is not given here. So high a share suggests a set chosen from earlier hits. Some of the results follow.

Assay: M. tuberculosis growth inhibition, HTS (AID 1259417);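 further: bacteria grown with compound for 5 days at 37 °C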
Settings: stronger effect = higher value, concentration not given here
[1] = M. tuberculosis DsRed fluorescence growth inhibition
[2] = M. tuberculosis growth inhibition

SMILES	inhibition [1]	inhibition [2]
OC(COCCC12CC3CC(CC(C3)C1)C2)CN1CCc2ccccc2C1 (configuration not stated)	1.19% (inactive)	10.3%
C=CCc1cc(C)ccc1OCCCCn1ccnc1	99.4% (active)	100%
COc1cccc(NC(=O)CSc2nnc(-c3ccc(Br)cc3)o2)c1	17.3% (inactive)	19.2%
c1ccc2c(NCCc3c[nH]c4ccccc34)c3ccccc3nc2c1	27.2% (active)	59.7%
O=C(Cc1ccc(F)cc1)Nc1ccc(Cl)c(C(F)(F)F)c1	50.9% (active)	31.5%
CC(C(=O)Oc1cccc2cccnc12)N1C(=O)C2C3C=CC(C4CC34)C2C1=O (configuration not stated)	100% (active)	101%
Cc1ccccc1C(=O)Nc1nnc(-c2ccc(F)cc2)o1	75.4% (active)	84.5%
COC(=O)CSc1nc2c(c(-c3ccco3)c1C#N)CCCC2	2.74% (inactive)	-22.6%
CN(C)c1ccc(CNC23CC4CC(CC(C4)C2)C3)cc1	98.9% (active)	95.5%
Cc1cccc(Nc2nc(N)nc(CN3CCN(c4cccc(Cl)c4)CC3)n2)c1	33.7% (active)	47.4%
NC(=O)c1c(NC(=O)c2ccc(COc3ccccc3Cl)cc2)sc2c1CCCC2	-7.68% (inactive)	-40%
CCOC(=O)N1CCN(C(=O)CSc2nnc(-c3cc(OC)cc(OC)c3)o2)CC1	24.7% (inactive)	11.7%
O=C(Nc1nnc(-c2ccc3c(c2)CCCC3)o1)c1ccco1	9.46% (inactive)	22.5%
O=C1NC(=NN=Cc2ccccc2O)SC1Cc1ccc(F)cc1 (configuration not stated)	99.2% (active)	98.8%
CC(C)C(=O)Nc1nnc(-c2ccc(Br)cc2)o1	23.4% (active)	38.6%
CCc1c(C)c2ccc(OCC(=O)OC)c(C)c2oc1=O	49.4% (active)	89.1%
Nc1c2c(nc3sc4c(c13)CCCC4)CCCC2	99.7% (active)	101%
CCOc1cccc(C(=O)Nc2sc3c(c2C(N)=O)CCC3)c1	-0.558% (inactive)	-34.5%
COC(=O)c1c(-c2ccccc2)csc1NC(=O)c1cc(OC)cc(OC)c1	4.19% (inactive)	-6.55%

SMILES	inhibition [1]	inhibition [2]
O=C(OCn1nnc2ccccc2c1=O)c1cccs1	42.4% (active)	57.1%
O=C(OCc1ccc(F)cc1)c1ccc2ccccc2n1	3.6% (inactive)	5.51%
O=C(/C=C/c1cccc([N+](=O)[O-])c1)c1cccs1	94.6% (active)	96.5%
COc1ccccc1-c1nnc(Nc2nc3c(F)cccc3s2)o1	30.8% (active)	84.8%
O=C(COc1ccc(Cl)cc1)Nc1ccc(N2CCN(C(=O)c3ccco3)CC2)c(Cl)c1	0.893% (inactive)	-16.5%
COc1ccc(-c2csc(-c3ccc(OC)c(OC)c3)n2)cc1C	1.2% (inactive)	-8.81%
O=C(CSc1nnc(-c2cccnc2)o1)N1CCC(Cc2ccccc2)CC1	95.4% (active)	86.2%
Cc1ccc(-c2nnc3sc(Cc4ccccc4)nn23)cc1	100% (active)	99.4%
O=C(Oc1cccc2cccnc12)c1ccco1	101% (active)	99.7%
COc1ccc(Cn2c(=O)c3c(n4cnnc24)-c2ccccc2CC32CCCCC2)cc1	21.7% (inactive)	2.83%
Cc1cc(C)cc(COc2ccc3c(C)c(CCC(=O)O)c(=O)oc3c2C)c1	13.5% (inactive)	-13.6%
COc1ccc(Cl)c2sc(N(CCCn3ccnc3)C(=O)c3cccs3)nc12	59.9% (active)	61.3%
Cc1nc2cc(C(=O)OCC(=O)NC34CC5CC(CC(C5)C3)C4)ccc2n1-c1ccccc1	-4.71% (inactive)	-17.2%
CCOC(=O)CSc1nnc(-c2ccc(OC)cc2OC)o1	42.1% (active)	70.4%
COc1cc(C(=O)Nc2sc3c(c2C(N)=O)CCCC3)c(Br)c(OC)c1OC	27.3% (inactive)	4.82%
Cc1ccc(C)c(-c2nnc(NC(=O)C3CC3)o2)c1	51.8% (active)	83.4%
Cc1ccc(-n2c(=O)oc3ccc(Cl)cc3c2=O)cc1Cl	100% (active)	101%
CCN(CC)S(=O)(=O)c1ccc(Cl)c(C(=O)Oc2cccc3cccnc23)c1	100% (active)	99.3%
Cc1c(Cl)ccc2sc(N(CCCn3ccnc3)C(=O)c3ccco3)nc12	98.6% (active)	99.5%

SMILES	inhibition [1]	inhibition [2]
COc1ccc(-c2cc(C(=O)NN=CC=Cc3ccccc3OC)[nH]n2)cc1	9.99% (active)	65%
CC(C)(C)NC(=O)COC(=O)c1snc(C(=O)NC2CCCCC2)c1N	21.4% (active)	66.6%
COc1ccc(-n2c(C)nc3sc4c(c3c2=O)CCCC4)cc1	-4.71% (inactive)	-14.1%
CCCC1(O)CC(c2ccc(Cl)cc2)NC(c2ccc(Cl)cc2)C1C (configuration not stated)	8.53% (inactive)	-21.7%
O=C(Nc1nnc(-c2ccc(Cl)cc2)o1)c1ccccc1F	82% (active)	89.7%
CCOC(=O)COc1ccc2c3c(c(=O)oc2c1)CCCCC3	42.8% (active)	74.2%
Cc1ccc(C)c(N=Nc2nc3ccccc3n2C)c1	100% (active)	99.1%
Cc1ccc(-c2nnc(NC(=O)c3cc4ccccc4oc3=O)o2)c(C)c1	80.8% (active)	88.6%
CCCCc1cc(=O)oc2cc(OC(C)C(=O)OCC)c(Cl)cc12 (configuration not stated)	49.4% (active)	93.7%
COC(C)(C)C#CC(=O)c1cccc2ccccc12	100% (active)	98.9%
O=C(NCCC12CC3CC(CC(C3)C1)C2)c1ccc(Br)cc1	98.8% (active)	94.1%
O=C(Nc1nc(SCc2ccc(F)cc2)ns1)c1cc(F)c(F)cc1Cl	7.63% (inactive)	5.06%
CC(C)(C)c1ccc(C(=O)N2N=C(c3ccccc3)CC2(O)C(F)(F)F)cc1 (configuration not stated)	2.12% (inactive)	-7.59%
CCCn1nnnc1NC(=O)c1cccs1	18.2% (inactive)	29.4%
O=C(c1cccc([N+](=O)[O-])c1)N1N=C(c2ccc(Br)cc2)CC1(O)C(F)(F)F (configuration not stated)	5.59% (inactive)	21%
COc1ccc(CC2SC(=NN=Cc3ccccc3O)NC2=O)cc1 (configuration not stated)	98.1% (active)	97.1%
Oc1cccc2ccc(C=Cc3cccc(F)c3)nc12	98.8% (active)	99.7%
COCCNS(=O)(=O)c1ccc(-c2ccc(C)cc2)cc1	98.6% (active)	98.3%
